Experimental data taken from PubChem BioAssay AID686979 (National Center for Advancing Translational Sciences (NCATS), 2013).
The whole screen tested about 420,000 compounds, of which about 50,000 (12%) were called active. Inconclusive results (about 26%) are left out. The sample holds actives, similar compounds and a random draw of the others, so the mix is not that of the screen. Unmarked numbers belong to inactive results. Calls follow the shape of the dose curve; as a rule, active = well fitted inhibition curve with a large enough effect; inconclusive = small, poorly fitted or top-dose-only effect; inactive = flat fitted curve, though single readings scatter.
% is scaled to controls: 0 for no effect and ±100 for the full control effect; potency is read from the fitted curve at half-maximal effect.

Assay: qHTS for Inhibitors of human tyrosyl-DNA phosphodiesterase 1 (TDP1): qHTS in cells in presence of CPT; also: nearly all actives have a fitted effect of over 55% in size
Details: chicken DT40 Tdp1-/-;hTDP1 cells + 20 nM CPT, ATP luminescence, 48 h; series mostly up to 46.2 µM; activity change, negative = growth inhibition: at the top concentration
Method in brief: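 Chicken DT40 Tdp1-/- cells stably complemented with human TDP1 were seeded at 400 cells/well in medium containing 20 nM camptothecin, exposed to pin-transferred compounds, and grown at 37 °C for at least 48 hr. Viability was read as ATP luminescence.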
For `CCN1CCC(O)(/C=C/c2ccc(C)cc2)C(C(=O)/C=C/c2ccc(C)cc2)C1` (stereo unspecified), the Potency was 3.66 µM (active).
With `CC(C)CC(=O)N1CCN(Cc2cccc(Cl)c2)CC1` the “activity change, negative = growth inhibition” value was -20.1%.
For `Cc1cc(C)cc(OCC(=O)Nc2nc(-c3ccc(F)cc3)ns2)c1`, the “activity change, negative = growth inhibition” value was -26.5%.
In the case of `COc1cc(N)c(Cl)cc1C(=O)OCC(=O)c1ccc2c(c1)NC(=O)CO2`, the “activity change, negative = growth inhibition” value is reported as -24.7%.
With `COc1ccc(-c2ccc(=O)n(CC(=O)Nc3ccc(Br)cc3F)n2)cc1` the “activity change, negative = growth inhibition” value was -8.26%.
For `COc1ccc(-c2nnc3n2CCCCC3)cc1`, the “activity change, negative = growth inhibition” value was 8.16%.
With `Cc1noc(C)c1-c1ccc(C(=O)NCc2ccncc2)c2occc12` the Potency was 9.2 µM (active).
For `O=C(CN1CCN(c2cccc(Cl)c2)CC1)Nc1ccc(S(=O)(=O)N2CCOCC2)cc1`, the Potency was 20.6 µM (active).
In the case of `CCc1c(C)nc(N)n2c(SCC(=O)NC3CCCCC3)nnc12`, the “activity change, negative = growth inhibition” value is reported as -9.06%.
In the case of `CCOC(=O)CCCNC(=O)CN1C(=O)NC(CCc2ccccc2)C1=O` (stereo unspecified), the “activity change, negative = growth inhibition” value is reported as 5.72%.
For `Cc1cc(C)cc(NC(=O)C(OC(=O)c2ccc(O)cc2)c2ccccc2)c1` (stereo unspecified), the “activity change, negative = growth inhibition” value was -20.1%.
For `Cc1cc(S(=O)(=O)N2CCOCC2)ccc1OCC(=O)N1CCOCC1`, the “activity change, negative = growth inhibition” value was -7.17%.
In the case of `COc1ccc(/C=N/N(C)C2=NS(=O)(=O)c3ccccc32)cc1OC`, the “activity change, negative = growth inhibition” value is reported as 4.29%.
In the case of `CCn1c(Cc2ccccc2)nnc1SCc1nc2ccccc2c(=O)[nH]1`, the “activity change, negative = growth inhibition” value is reported as -18.4%.
For `C[C@H](NC(=O)C1CCN(S(=O)(=O)c2ccccc2)CC1)C(=O)NCc1ccccc1`, the “activity change, negative = growth inhibition” value was -11.3%.
For `Nc1ncnc2c1ncn2[C@@H]1O[C@H](CNCc2cccn2-c2nccs2)[C@@H](O)[C@H]1O`, the “activity change, negative = growth inhibition” value was -14.9%.
For `CN(C)/C=C(/C(=O)c1ccccc1Cl)S(C)(=O)=O`, the “activity change, negative = growth inhibition” value was -0.266%.
With `COc1cccc(NC(=O)CN2CCN(c3nc(-c4cccc(OC)c4)cs3)CC2)c1` the “activity change, negative = growth inhibition” value was -27.1%.
In the case of `Cc1ccc(C(=O)NCC(=O)OCC(=O)Nc2cccc(S(=O)(=O)N3CCCC3)c2)cc1C`, the “activity change, negative = growth inhibition” value is reported as -26.5%.
With `CC1CCCCC12NC(=O)N(CC(=O)Nc1ccc(S(=O)(=O)Nc3ncccn3)cc1)C2=O` (stereo unspecified) the “activity change, negative = growth inhibition” value was 0.923%.
In the case of `Cc1cccc([C@@H]2[C@@H]3C(=O)N(C)C(=O)[C@@H]3[C@@H]3C(=O)Nc4ccccc4C(=O)N23)c1`, the “activity change, negative = growth inhibition” value is reported as 0.49%.
In the case of `CCCc1cc(=O)oc2c(C)c(OCC(=O)N3CCC(C(=O)O)CC3)ccc12`, the “activity change, negative = growth inhibition” value is reported as -4.53%.
In the case of `O=C(c1cc(-c2ccc(O)cc2)on1)N1CCCc2ccccc21`, the “activity change, negative = growth inhibition” value is reported as -19.2%.
With `COc1ccc(C(=O)Nc2cccnc2)cc1C(=O)Nc1cccnc1` the “activity change, negative = growth inhibition” value was -4.05%.
With `C=CCn1c(CNC(=O)c2ccco2)nnc1SCC(=O)c1ccc(OC)cc1` the “activity change, negative = growth inhibition” value was -26.5%.
With `C[C@H](NC(=O)CC[C@H]1O[C@@H](n2ccc(=O)[nH]c2=O)[C@H](O)[C@@H]1O)c1cccc2ccccc12` the “activity change, negative = growth inhibition” value was 1.92%.
With `COc1ccc(C)cc1Nc1n[n+](-c2ccccc2)c(-c2cccc(Cl)c2Cl)s1` the Potency was 13 µM (active).
In the case of `COc1ccc(C(=O)COC(=O)CN2C(=O)C3CC=CCC3C2=O)c(OC)c1` (stereo unspecified), the “activity change, negative = growth inhibition” value is reported as -12.9%.
For `Cc1ccc(S(=O)(=O)/N=C2\C=C(NS(=O)(=O)c3ccc(C)cc3)C(=O)c3ccccc32)cc1`, the Potency was 23.1 µM (active).
With `N#Cc1c(NC(=O)CCCl)sc2c1CCCCC2` the Potency was 18.4 µM (active).
For `COC(=O)c1ccc(S(=O)(=O)N2CCC(c3nc4ccccc4o3)CC2)cc1`, the “activity change, negative = growth inhibition” value was -17.1%.
With `CCN(CC)C(=O)CSc1nc2ccccc2n1CC(=O)N1CCN(c2ccccc2OC)CC1` the “activity change, negative = growth inhibition” value was -26.7%.
In the case of `COc1ccc(-c2c3c(=O)n(C)c(=O)n(C)c3cn2NC(C)=O)cc1`, the “activity change, negative = growth inhibition” value is reported as -0.679%.
With `N#Cc1ccc(C(C(=O)NCc2ccccc2)n2c(=O)c(-c3ccco3)nc3ccccc32)cc1` (stereo unspecified) the Potency was 20.6 µM (active).
For `CCc1nc2ccc(C(=O)N(C)Cc3ccco3)cn2c1N(C)C(=O)Cc1ccccc1`, the “activity change, negative = growth inhibition” value was -1.23%.
For `O=C(NN=Cc1ccccc1)c1ccccc1`, the “activity change, negative = growth inhibition” value was -5.88%.
With `CCOC(=O)c1cccc(NC(=O)c2ccc(F)cc2F)c1` the “activity change, negative = growth inhibition” value was -29.8%.
For `CC(=O)c1ccc(Cc2ncc(C(F)(F)F)cc2Cl)s1`, the “activity change, negative = growth inhibition” value was -6.15%.
For `C#Cc1cc(N2CCN(C(=O)c3ccoc3)CC2)n2nc(-c3cccc(Cl)c3)cc2n1`, the Potency was 7.31 µM (active).
For `COc1cc(CNCCSc2nnnn2C)ccc1OCc1c(F)cccc1Cl`, the “activity change, negative = growth inhibition” value was -28.8%.
For `COc1ccc(NC(=O)Cn2c(=O)n(Cc3ccc(C(=O)NCc4ccccc4Cl)cc3)c(=O)c3ccccc32)cc1`, the “activity change, negative = growth inhibition” value was -11.4%.
With `CC(=O)N1CCN(C(=O)c2cc(-c3ccc(Cl)s3)nc3ccccc23)CC1` the “activity change, negative = growth inhibition” value was -7.3%.
For `CCc1nnc(NS(=O)(=O)c2ccc(NC(=O)c3cccc(OC(F)(F)C(F)F)c3)cc2)s1`, the “activity change, negative = growth inhibition” value was 6.34%.
In the case of `CCCCN1CC(COCc2ccccc2)OCCS1(=O)=O` (stereo unspecified), the “activity change, negative = growth inhibition” value is reported as 6.67%.
For `CCOc1ccc(CNC(=O)CCc2c(C)nn(-c3ccc(N4CCCCC4)nn3)c2C)cc1`, the Potency was 25.9 µM (active).
In the case of `COc1ccc(-c2cc(C(F)(F)F)n3nc(C(=O)N4CCOCC4)c(Cl)c3n2)cc1`, the Potency is reported as 16.4 µM (active).
In the case of `COc1ccc(C(=O)COC(=O)c2ccc([N+](=O)[O-])s2)cc1OC`, the “activity change, negative = growth inhibition” value is reported as -14.7%.
In the case of `CC(C)CC1C(=O)N(Cc2cn(Cc3ccco3)nn2)CCS(=O)(=O)N1Cc1ccc(-c2ccc(Cl)c(Cl)c2)cc1` (stereo unspecified), the Potency is reported as 18.4 µM (active).
In the case of `O=C(Cn1nnc(-c2ccc3c(c2)OCO3)n1)NCc1ccco1`, the “activity change, negative = growth inhibition” value is reported as -16%.
With `CC(=O)Nc1ccc(S(=O)(=O)N2CCC(C(=O)N[C@@H](Cc3ccccc3)C(=O)O)CC2)cc1` the “activity change, negative = growth inhibition” value was -13.1%.
In the case of `O=c1c([N+](=O)[O-])cccn1Cc1ccc(F)cc1Cl`, the Potency is reported as 11.6 µM (active).
